The text below walks through data of PubChem BioAssay AID1069 (NMMLSC, 2008).

Calls of active or inactive are those of the source.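 Rule for the calls: active = high combined rank on largest and smallest cell-count-weighted shift across three tests, rank score above 45, floors 50 and 25 (some results past the limit were not filed as active); inactive = the rest.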

The nature of this test: LNCaP granularity increase inducers, single-point recheck – cell-based, side scatter shift, flow cytometry, confirmation (AID 1069).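 Note: LNCaP human prostate cancer cells in low-serum medium with charcoal-stripped FBS; percent of cells with raised granularity gated so DMSO controls show 10%.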 The following applies: LNCaP differentiation, 4 d, stronger effect = higher value. On the technique in general: Flow cytometry measures light scatter and fluorescence of single cells or particles in a stream.

In the case of `O=c1cc(-c2ccccc2)[nH]c2ccccc12`, the side scatter shift by setting is: (at 100 µM) 22.2% (inactive); (side scatter shift, at 10 µM) 9.15%.

As for `O=C(c1ccccc1)c1ccc(N2CCNCC2)cc1`, the side scatter shift reads like this: (at 100 µM) 63% (active); (side scatter shift, at 10 µM) 7.95%.

Regarding `CCOc1cccc2cc(-c3cn4cc(C)ccc4n3)c(=O)oc12`, the side scatter shift runs as follows: (at 100 µM) 43.1% (active); (side scatter shift, at 10 µM) 2.1%.

For `CCOC(=O)c1c(C)[nH]c(C(=O)COC(=O)C2CC2C)c1C` (stereo not given), the side scatter shift by setting is: (at 100 µM) 24.3% (active); (side scatter shift, at 10 µM) 44.6%.

For the compound `O=c1c2ccccc2nnn1CSc1nnc2sc3ccccc3n12`, the side scatter shift was 15.6% (inactive) (at 100 µM) and 4.8% (side scatter shift, at 10 µM).

As for `CCOC(=O)N1CCN(C(=O)CN(c2cccc(C(F)(F)F)c2)S(=O)(=O)c2ccccc2)CC1`, the side scatter shift is 11.7% (inactive) (at 100 µM) and 5.4% (side scatter shift, at 10 µM).

For the compound `CN1CCN(c2oc(COc3ccc(-c4ccccc4)cc3)nc2C#N)CC1`, the side scatter shift by setting is: (at 100 µM) 40% (inactive); (side scatter shift, at 10 µM) 10.8%.

As for `Cc1oc(-c2ccccc2F)nc1CN1CCC(C(=O)NCCC2=CCCCC2)CC1`, the side scatter shift was 29.4% (inactive) (at 100 µM) and 17.8% (side scatter shift, at 10 µM).

As for `Cc1oc(-c2cccc(Cl)c2)nc1CN1CCCC(C(=O)NCc2ccco2)C1` (stereo not given), the side scatter shift (at 100 µM) was 50% (inactive) and the side scatter shift (side scatter shift, at 10 µM) worked out at 5.55%.

Take `Cc1oc(-c2cccc(Cl)c2)nc1CN1CCC(C(=O)NCCCN2CCCC2=O)CC1`: the side scatter shift was 15.1% (inactive) (at 100 µM) and 2.65% (side scatter shift, at 10 µM).

`CCOC(=O)N1CCN(CC(=O)Nc2cc(C)nn2-c2nc3ccccc3s2)CC1`: the side scatter shift (at 100 µM) was 19.3% (inactive) and the side scatter shift (side scatter shift, at 10 µM) stood at 2.6%.

With `Cc1cc(NC(=O)CSc2nnc(Cn3c(=O)sc4ccccc43)n2-c2ccccc2C)no1`, the side scatter shift (at 100 µM) is 26.5% (inactive) and the side scatter shift (side scatter shift, at 10 µM) came to 8.25%.

Regarding `C=CCn1c(=N)n(CC(O)COc2ccc(OC)cc2)c2ccccc21` (stereo not given), the side scatter shift is 18.9% (inactive) (at 100 µM) and 10.9% (side scatter shift, at 10 µM).

For the compound `Cc1ccc2c(c1)NC(=O)C(CC(=O)NCCCN1CCN(c3cc(Cl)ccc3C)CC1)O2` (stereo not given), the side scatter shift (at 100 µM) was 0% (inactive) and the side scatter shift (side scatter shift, at 10 µM) was 7.35%.

For `Cc1noc(C)c1S(=O)(=O)N1CCC(C(=O)NCCN2CCC(C)CC2)CC1`, the side scatter shift runs as follows: (at 100 µM) 12.7% (inactive); (side scatter shift, at 10 µM) 4.95%.

As for `Cn1c(=O)cc(SCC(=O)NCCCN2CCN(c3ccc(F)cc3)CC2)c2ccccc21`, the side scatter shift by setting is: (at 100 µM) 46.7% (inactive); (side scatter shift, at 10 µM) 8.35%.

`CCOC(=O)N1CCC(NC(=O)c2cc3c(-c4ccccc4F)nn(C)c3s2)CC1`: the side scatter shift (at 100 µM) is 3.3% (inactive) and the side scatter shift (side scatter shift, at 10 µM) is 3.9%.

Regarding `N=c1n(CCN2CCCCC2)c2ccccc2n1CC(O)COc1ccccc1` (stereo not given), the side scatter shift by setting is: (at 100 µM) 20% (active); (side scatter shift, at 10 µM) 50.2%.

As to `Cc1ccccc1-c1nc(CN2CCC(C(=O)NCc3ccco3)CC2)c(C)o1`, the side scatter shift is, setting by setting: (at 100 µM) 41.1% (inactive); (side scatter shift, at 10 µM) 3.2%.

Regarding `CCOc1nc(-c2ccccc2O)nc2ccccc12`, the side scatter shift is, setting by setting: (at 100 µM) 13.5% (inactive); (side scatter shift, at 10 µM) 8.8%.

As to `CCSc1nnc(Cn2c(=O)sc3ccccc32)n1-c1ccccc1C`, the side scatter shift is, setting by setting: (at 100 µM) 20.5% (inactive); (side scatter shift, at 10 µM) 9.7%.

As for `CN1CCN(CCCNC(=O)c2cc3c(-c4ccc(Cl)cc4)nn(C)c3s2)CC1`, the side scatter shift by setting is: (at 100 µM) 14.3% (active); (side scatter shift, at 10 µM) 57%.

Take `Cn1c(C(=O)NCCCN2CCN(c3cccc(Cl)c3)CC2)cc2c(=O)n(C)c3ccccc3c21`: the side scatter shift was 69.6% (active) (at 100 µM) and 5.45% (side scatter shift, at 10 µM).

For `CCCOc1ccccc1C1CC(=O)Nc2cc3c(cc21)OCO3` (stereo not given), the side scatter shift (at 100 µM) was 16.7% (inactive) and the side scatter shift (side scatter shift, at 10 µM) worked out at 22.1%.

Take `CCC(C(=O)Nc1ccccc1OC)n1c(C(=O)OC)cc2ccsc21` (stereo not given): the side scatter shift (at 100 µM) was 12.2% (inactive) and the side scatter shift (side scatter shift, at 10 µM) was determined as 2.5%.

In the case of `CN(C(=O)c1ccccn1)c1nnc(-c2cccnc2)s1`, the side scatter shift (at 100 µM) is 8.3% (inactive) and the side scatter shift (side scatter shift, at 10 µM) turned out to be 2.1%.

For the compound `CCc1ccc(-c2nc(CN3CCC(C(=O)NCc4ccccc4OC)CC3)c(C)o2)cc1`, the side scatter shift was 12.2% (inactive) (at 100 µM) and 14.5% (side scatter shift, at 10 µM).

Take `CCOC(=O)N1CCN(C(=O)C2CCN(Cc3nc(-c4ccccc4C)oc3C)CC2)CC1`: the side scatter shift (at 100 µM) was 30.6% (inactive) and the side scatter shift (side scatter shift, at 10 µM) worked out at 5.15%.

As to `COC(=O)c1[nH]c2c(c1C)C(=O)CCC2`, the side scatter shift reads like this: (at 100 µM) 7.2% (inactive); (side scatter shift, at 10 µM) 3.6%.

For the compound `CCn1c(C(=O)NCCCN2CCc3ccccc3C2)cc2sccc21`, the side scatter shift reads like this: (at 100 µM) 12.5% (inactive); (side scatter shift, at 10 µM) 14.8%.

For `CC1(C)CC(=O)c2cc(OCC(=O)NCCCN3CCN(c4ccc(F)cc4)CC3)ccc2O1`, the side scatter shift is, setting by setting: (at 100 µM) 5.9% (inactive); (side scatter shift, at 10 µM) 15.1%.

For `COCCCN(C(=O)Nc1ccccc1)C(C)c1ccncc1` (stereo not given), the side scatter shift is, setting by setting: (at 100 µM) 9.2% (inactive); (side scatter shift, at 10 µM) 2.8%.

In the case of `COc1ccc(N2CCN(c3oc(COc4ccccc4Cl)nc3C#N)CC2)cc1`, the side scatter shift (at 100 µM) is 24.8% (inactive) and the side scatter shift (side scatter shift, at 10 µM) came to 9.2%.

For the compound `CCN1CCCC1CNC(=O)C1CCN(Cc2nc(-c3cccc(Br)c3)oc2C)CC1` (stereo not given), the side scatter shift (at 100 µM) was 6.3% (active) and the side scatter shift (side scatter shift, at 10 µM) was determined as 60.2%.

As to `Cc1ccc(-c2noc(CCC(=O)NC3CCN(Cc4ccccc4)CC3)n2)cc1`, the side scatter shift runs as follows: (at 100 µM) 33.3% (inactive); (side scatter shift, at 10 µM) 4.5%.

In the case of `Cc1cc(O)c(-c2cc(C(=O)Nc3ccc(S(=O)(=O)N4CCOCC4)cc3)[nH]n2)cc1C`, the side scatter shift (at 100 µM) is 5.6% (inactive) and the side scatter shift (side scatter shift, at 10 µM) was found to be 9.8%.

In the case of `COc1ccc(-c2ccc(-c3nnn(CC(C)=O)n3)cc2)cc1`, the side scatter shift (at 100 µM) was 11.7% (inactive) and the side scatter shift (side scatter shift, at 10 µM) turned out to be 2.95%.

Turning to `CC(=O)Nc1cc(C(=O)N2CCOCC2)ccc1S(=O)(=O)c1ccc(C)cc1`, the side scatter shift reads like this: (at 100 µM) 11.4% (inactive); (side scatter shift, at 10 µM) 2.95%.

Take `c1ccc(N2CCN(c3nnc(Cc4cccnc4)c4ccccc34)CC2)nc1`: the side scatter shift reads like this: (at 100 µM) 17.5% (inactive); (side scatter shift, at 10 µM) 8%.

In the case of `COc1ccc(CCNC(=O)C2CCCN(Cc3nc(-c4cccc(Cl)c4)oc3C)C2)cc1OC` (stereo not given), the side scatter shift by setting is: (at 100 µM) 28.6% (inactive); (side scatter shift, at 10 µM) 3.85%.
